High-throughput results as filed in PubChem.
PI5P4Ka inh = qHTS for Inhibitors of phosphatidylinositol 5-phosphate 4-kinase (PI5P4K) | 330,000 tested, 1.2% active | max response, % | PI5P4Kalpha enzyme, ADP-Glo luminescence, 60 min; hits give low values | Phosphatidylinositol 5-phosphate 4-kinase type-2 alpha (Homo sapiens), P48426; active = max response of -50% or lower; inconclusive = between -30% and -50%; inactive = -30% or higher; note: value at the top dose of about 77 µM; % is set by controls: 0 for no effect and ±100 for the full control effect
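Human PI5P4Kalpha with substrate in 0.038 M HEPES pH 7.4, 0.28 mM EGTA, 0.1% CHAPS, 5% DMSO; reaction started with 5 microM ATP (final), 60 min at room temperature. ADP formed read by ADP-Glo luminescence.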
Pol iota inh = qHTS for Inhibitors of Polymerase Iota. Potency, µM (titrated, usually from 115 µM), for inactives: at the highest dose activity, negative = inhibition, hits mostly inhibitors. Pol iota fluorescent replication assay, 10 min. 390,000 tested, 1% active; note: potency is the fitted concentration of half-maximal effect
Target sequence (Q9UNA4 whole entry, looked up): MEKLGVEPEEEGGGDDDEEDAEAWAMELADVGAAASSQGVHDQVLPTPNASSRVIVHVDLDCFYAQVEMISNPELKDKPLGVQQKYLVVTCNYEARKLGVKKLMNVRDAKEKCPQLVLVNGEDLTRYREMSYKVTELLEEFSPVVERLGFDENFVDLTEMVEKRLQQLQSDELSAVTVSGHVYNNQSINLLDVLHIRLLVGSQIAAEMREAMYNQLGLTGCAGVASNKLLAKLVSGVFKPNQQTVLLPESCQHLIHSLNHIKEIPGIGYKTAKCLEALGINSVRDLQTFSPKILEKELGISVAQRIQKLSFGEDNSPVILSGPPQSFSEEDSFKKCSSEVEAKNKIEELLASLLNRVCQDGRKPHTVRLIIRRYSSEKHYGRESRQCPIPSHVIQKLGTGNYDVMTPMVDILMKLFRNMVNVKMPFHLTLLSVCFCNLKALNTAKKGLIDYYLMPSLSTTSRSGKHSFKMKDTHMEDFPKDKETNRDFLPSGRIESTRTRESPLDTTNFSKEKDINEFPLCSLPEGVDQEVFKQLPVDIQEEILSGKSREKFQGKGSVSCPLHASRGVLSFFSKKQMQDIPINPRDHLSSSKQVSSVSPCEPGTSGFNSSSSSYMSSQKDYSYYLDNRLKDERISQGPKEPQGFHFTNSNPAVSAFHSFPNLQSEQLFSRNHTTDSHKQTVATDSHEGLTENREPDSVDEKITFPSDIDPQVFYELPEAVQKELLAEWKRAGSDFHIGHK
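Fluorescent replication assay read twice, at 0 min and 10 min after adding 50 nM (final) substrate. Enzyme (10 nM) and compounds were first incubated 15 min at room temperature; enzyme-free buffer wells were negative controls.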
POLB inh = qHTS Assay for Inhibitors of DNA Polymerase Beta | Potency, µM (titrated, usually from 114 µM), for the others: at the highest dose activity change, negative = inhibition, most hits filed as inhibitors | Pol beta primer extension/strand displacement, fluorescence kinetic | P06746 | 340,000 tested, 1.3% active | AID 485314, 2010; note: potency is the fitted concentration of half-maximal effect; % is set by controls: 0 for no effect and ±100 for the full control effect
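Human Pol beta at 10 nM; strand-displacement substrate 50 nM final. Compound exposure 15 min at room temperature before start, reaction 10 min at room temperature.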
Pol kappa inh-1 = qHTS for Inhibitors of Polymerase Kappa; DNA polymerase kappa (Homo sapiens), Q9UBT6; purified Pol kappa, fluorescent DNA synthesis assay, 10 min; Potency, µM (highest dose often 107 µM), inactives show at the top dose activity, negative = inhibition, actives largely listed as inhibitors; 400,000 tested, 0.53% active; note: potency is the fitted concentration of half-maximal effect; % is set by controls: 0 for no effect and ±100 for the full control effect
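Readout: fluorescence, taken kinetically at 0 and 10 min. Conditions: 10 nM Pol kappa, 15 min RT compound preincubation, 50 nM substrate final. Controls: enzyme-free buffer wells.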
WRN inhibitor = qHTS for Inhibitors of WRN Helicase; WRN helicase unwinding, fluorescent forked duplex, kinetic; 360,000 tested, 0.46% active; Bifunctional 3'-5' exonuclease/ATP-dependent helicase WRN (Homo sapiens), Q14191; Potency, µM (titrated, usually from 114 µM), inactives show at the highest dose activity change, negative = inhibition, actives largely listed as inhibitors; AID 651768, 2012; note: potency is the fitted concentration of half-maximal effect; % is set by controls: 0 for no effect and ±100 for the full control effect; nearly all actives have a fitted effect of over 55% in size
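Enzyme (20 nM final) and test compound sit together 15 min at room temperature before substrate addition. Substrate is a single-forked duplex oligonucleotide (100 nM) labelled with fluorophore and quencher, with 2 mM ATP; helicase unwinding raises red fluorescence, read kinetically.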
Pol eta inh-1 = qHTS for Inhibitors of Polymerase Eta | DNA polymerase eta (Homo sapiens), Q9Y253 | recombinant Pol eta, fluorescent DNA replication assay | Potency, µM (top dose mostly 114 µM), for inactives: at the highest dose activity change, negative = inhibition, hits mostly inhibitors | 390,000 tested, 1.2% active | AID 588591, 2011; note: potency is the fitted concentration of half-maximal effect; % is set by controls: 0 for no effect and ±100 for the full control effect
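Pol eta at 10 nM preincubated with compounds 15 min at room temperature; reaction started with fluorescent substrate (50 nM final) and read kinetically at 0 and 10 min.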
Pol kappa inh-2 = qHTS for Inhibitors of Polymerase Kappa: Confirmatory Assay for Cherry-picked Compounds | purified Pol-kappa, fluorescent strand-displacement substrate | shares compounds with Pol eta inh-1 | 920 tested, 76% active | Potency, µM, usual class: inhibitors; note: potency is the fitted concentration of half-maximal effect
Pol eta inh-2 = qHTS for Inhibitors of Polymerase Eta: Confirmatory Assay for Cherry-picked Compounds; Potency, µM, hits mostly inhibitors; 2,600 tested, 64% active; Pol eta primer extension, TAMRA/BHQ fluorescence, 10 min; shares compounds with Pol eta inh-1; note: potency is the fitted concentration of half-maximal effect
Starred values were filed as active, the others as inactive; ? = inconclusive; / = no result given; [ ] = another dose, or the depositor's remark. Shown are actives, neighbours in structure and some others; about 2.8% of the full set was active somewhere. Unless noted, calls come from the whole dose curve; as a rule, active = well fitted curve in the direction sought with a large enough effect; inconclusive = small, poorly fitted or top-dose-only effect, or another doubt; inactive = no such curve, though single readings can be large; an effect the other way counts as inactive or inconclusive.

SMILES	PI5P4Ka inh	Pol iota inh	POLB inh	Pol kappa inh-1	WRN inhibitor	Pol eta inh-1	Pol kappa inh-2	Pol eta inh-2
CC(=O)Nc1ccc(NC(=O)C2(c3cccs3)CCOCC2)cc1	/	-2%	-2%	-12%[60.1 µM]	/	-5%	/	/
CC(/C=C1\SC(=S)N(NS(=O)(=O)c2ccc(C)cc2)C1=O)=C\c1ccccc1	?	?	40µM*	-14%	?	40µM*	/	?
CC(=O)n1cc(N(C(=O)CCl)c2ccccc2)c2ccccc21	3	-15%	3%	0%	-1%	14µM*	/	43*
COC(=O)c1c(NC(=O)c2nc3nc(C)cc(C(F)F)n3n2)sc2c1CCC2	/	?	30%	-7%	-25%	-5%	/	/
Cc1ccc(CCNC(=O)Cn2nc(-c3ccc(C)cc3)ccc2=O)cc1	/	-14%	-8%	-10%[60.1 µM]	/	-7%	/	/
CCOc1ccccc1N(C)C(=O)C1CCCN(c2ncnc3onc(-c4ccc(F)cc4)c23)C1 (stereo not given)	/	0%	30%	5%	/	-4%	/	/
N=C1/C(=C\c2coc3ccc(O)cc3c2=O)C(=O)N=C2SC=CN12	-69*	?	4µM*	?	56µM*	13µM*	/	19*
CCOc1cc(/C=C2\SC(=S)N(C(C(=O)O)c3ccccc3)C2=O)ccc1O (stereo not given)	-11	28µM*	?	?	56µM*	?	42*	/
O=C(N/N=C/c1coc2ccccc2c1=O)c1cc(Br)c(O)c(Br)c1	-70*	-7%	-13%	-12%	-13%[11.6 µM]	?	/	?
COc1ccccc1/C=C1\SC(=S)N(NS(=O)(=O)c2ccccc2)C1=O	-30	-19%	-19%	-17%	-13%[57.1 µM]	?	/	/
CSc1ccc(/C=C2/C(=N)N3N=C(CC(=O)N4CCCC4)SC3=NC2=O)cc1	-6	79µM*	7%	?	5%[11.6 µM]	40µM*	/	?
CCOc1cc(-c2ccc3c(c2)OCO3)cc(=[O+]CC)c2c(C)oc(C)c12	/	50µM*	/	50µM*	/	/	?	48*
C/C=C\C(=O)Nc1cccc(C2=NOC3(C2)C[C@H](C(N)=O)N(C(=O)/C=C/CC)C3)c1 (stereo not given in full)	11	13%	32%	-1%	-7%	3%	/	/
CCc1nnc(NC(=O)C2Cc3ccccc3CN2S(=O)(=O)c2cccs2)s1 (stereo not given)	?	?	-14%	?	-31%	?	/	/
COc1cccc(N2CCN(C(=O)C3CCC(CNS(=O)(=O)c4ccc(Br)s4)CC3)CC2)c1 (stereo not given)	/	2%	0%	0%	/	-3%	/	/
Cc1cccc(/C=C/C(=O)c2cc(Br)ccc(=O)c2O)c1	?	0.89µM*	?	?	?	32µM*	/	?
CCN(CC)CCCOc1cc2nc(N3CCCN(C)CC3)nc(NC3CCN(C)CC3)c2cc1OC	/	?	/	-14%	/	/	/	/
Cc1ccc(OCc2nnc(SC(C)C(=O)O)n2-c2ccccc2)cc1 (stereo not given)	-28	36%	-2%	0%	4%[57.1 µM]	-19%	/	/
